Pf growth 96h = P. falciparum growth inhibition at 96 hour, primary screen for plastid delayed-death inhibitors. P. falciparum luciferase reporter growth, 96 h. Potency, µM (titrated, usually from 28.7 µM), for inactives: at the top dose activity change, negative = inhibition, hits mostly inhibitors. actives 6.9% (n = 320,000); note: potency is the fitted concentration of half-maximal effect; % is set by controls: 0 for no effect and ±100 for the full control effect
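Erythrocytes infected with luciferase-expressing P. falciparum were dispensed at 2% hematocrit and 0.05% parasitemia (final), then incubated with compounds 96 hours at 37 C in 5% CO2. Luminescence after detection reagent addition reported growth.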
LmPK inhibitor = blocks Leishmania mexicana pyruvate kinase activity; purified LmPK, Kinase-Glo ATP luminescence, 1 h; Potency, µM (series often up to 57.5 µM), inactives show at the highest dose activity change, negative = inhibition, usual class: inhibitors; actives 0.37% (n = 290,000); note: potency is the fitted concentration of half-maximal effect; % is set by controls: 0 for no effect and ±100 for the full control effect
Target sequence (Q27686 whole entry, looked up): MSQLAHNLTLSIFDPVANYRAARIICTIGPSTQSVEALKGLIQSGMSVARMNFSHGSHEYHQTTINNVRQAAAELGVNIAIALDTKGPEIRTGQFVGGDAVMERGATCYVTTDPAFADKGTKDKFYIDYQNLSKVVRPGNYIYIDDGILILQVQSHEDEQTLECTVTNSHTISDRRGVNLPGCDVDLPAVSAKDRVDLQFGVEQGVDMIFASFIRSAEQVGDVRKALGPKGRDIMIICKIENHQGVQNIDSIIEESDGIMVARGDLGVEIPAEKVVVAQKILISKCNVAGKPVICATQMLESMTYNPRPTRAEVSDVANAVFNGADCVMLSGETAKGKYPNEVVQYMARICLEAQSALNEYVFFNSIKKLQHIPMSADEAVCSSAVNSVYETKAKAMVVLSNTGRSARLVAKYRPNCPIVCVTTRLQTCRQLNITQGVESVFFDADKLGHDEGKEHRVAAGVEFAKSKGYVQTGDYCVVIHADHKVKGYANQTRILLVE
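Purified LmPK (0.1 nM) converted ADP (0.1 mM) to ATP with PEP (0.5 mM) in imidazole buffer pH 7.2 with KCl and MgCl2, 1 h at room temperature. ATP was read by Kinase-Glo luminescence; data normalized to uninhibited and no-enzyme controls.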
Pf growth 48h = inhibits P. falciparum growth in the first generation, 48 h. P. falciparum luciferase growth in erythrocytes, 48 h. Potency, µM (doses to about 28.7 µM), for the others: top-dose activity change, negative = inhibition, actives largely listed as inhibitors. actives 5.9% (n = 310,000); note: potency is the fitted concentration of half-maximal effect; % is set by controls: 0 for no effect and ±100 for the full control effect
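Erythrocytes infected with P. falciparum carrying an integrated firefly luciferase reporter (2% hematocrit, 0.1% parasitemia final) were exposed to compounds in RPMI 1640 with 0.5% Albumax at 37 C, 5% CO2. Growth inhibition was scored as reduced luminescence.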
Shiga inhibitor = inhibitors of Shiga toxin in Vero cells | Vero cells, Shiga toxin protein synthesis inhibition reporter | inhibition, % at 38.7 µM | actives 9.2% (n = 290,000); in the data active = inhibition mostly above about 28%, no sharp cut-off; inactive = mostly below about 43%; note: 0% is about no effect
Cycloheximide cs = affects cycloheximide protein synthesis inhibition readout, counter-screen | actives 12% (n = 300,000) | max response, % | AID 2314 | cell reporter, cycloheximide protein synthesis inhibition counterscreen; in the data active = max response mostly above about 13%, no sharp cut-off; inactive = mostly below about 14%; note: read at 38.3 µM for the half of the compounds with a filed dose; 0% is about no effect
* hit, by the source's call; ? = inconclusive; nt = not tested or not shown; [ ] = dose if it differs, or a comment. This is a sample that favours compounds with a hit; in the whole collection about 22% have one here. Unless noted, calls come from the whole dose curve; as a rule, active = well fitted inhibition curve with a large enough effect; inconclusive = small, poorly fitted or top-dose-only effect, or another doubt; inactive = no such curve, though single readings can be large or run the other way.

SMILES	Pf growth 96h	LmPK inhibitor	Pf growth 48h	Shiga inhibitor	Cycloheximide cs
Fc1ccc(Cn2nnnc2C(c2cccs2)N2CCN(C3CCCCC3)CC2)cc1 (stereo not given)	?	-1%	?	55*	14*
Cc1ccc2ncccc2c1	54%	nt	110%	nt	nt
CCC(CC)NC(=O)c1cc2c(C)nn(Cc3ccccc3Cl)c2s1	nt	-7%	13µM*	-4	-4
CCOC(=O)C1=C(C)N=C2SC(C(=O)OC)=CC(=O)N2C1c1cc(OC)c(OC)c(OC)c1 (stereo not given)	-6%	3%	4.7µM*	-5	-3
COc1ccc(NC(=O)COc2ccccc2Cc2ccccc2)cc1S(=O)(=O)N1CCOCC1	5.2µM*	nt	12µM*	nt	nt
Cc1cc(C(F)(F)F)n2ncc(-c3ccc(F)cc3)c2n1	4%	-7%	nt	2	6
CC1CCN(S(=O)(=O)c2ccc3c(c2)c(=O)c(C(=O)NCc2ccco2)cn3C)CC1	15µM*	2%	?	-4	-1
Cc1ccccc1CN1CCc2c(OCC(=O)N3CCCc4ccccc43)cccc2C1=O	15µM*	2%	?	13	1
C(=N\N1CCN(c2ccccn2)CC1)/c1cccc2ccccc12	16%	-3%	29%	43*	17*
CCCCc1nc2c(c3c1C[C@H](C)OC3)CN(C(=O)N[C@H](C(=O)OC)C(C)C)CC2	nt	-1%[11.5 µM]	nt	nt	nt
Cc1[nH][nH]c(=O)c1N=Nc1ccccc1Cl	22%	-16%	0%	56*	22*
Cn1c(CC(=O)Nc2ccccc2)cc2ccccc21	58%	0%	50%	46*	40*
Cc1cc2nc(-c3ccc(SCC(=O)Nc4ccc(S(=O)(=O)NC5CC5)cc4)nc3)[nH]c2cc1C	45%	-13%	?	70*	46*
COc1ccc(/C=C/C(=O)c2ccc(NC(=O)c3cccs3)cc2)cc1OC	-12%	-4%	?	70*	22*
Cc1cccc(C(=O)Oc2cccc3c(O)cccc23)c1	?	-13%	?	-3	-2
COc1cccc(CC(=O)OCC(=O)NCCc2ccc(F)cc2)c1	-30%	nt	-23%	nt	nt
O=C(COc1ccc(Cl)cc1)Nc1ncc([N+](=O)[O-])s1	-19%	-5%	199%	147*	48*
O=C(NC1CCCC1)c1cc(-c2ccc(Cl)cc2Cl)on1	-20%	-5%	69%	105*	44*
CCNc1nc(N)nc(-c2cc(Cl)ccc2O)n1	299%	-1%	284%	56*	49*
COc1cc(N2C(=O)C=CC2=O)c(OC)cc1Cl	?	14µM*	?	4	22
Cc1ccc2cc(/C=N/NC(=O)c3ccccc3O)c(Cl)nc2c1	?	0%	-9%	-17	6
COc1ccc(C2(c3ccc(OC)cc3)NC(=O)N(CC(=O)Nc3ccc(OC)c(OC)c3)C2=O)cc1	?	0%	6.6µM*	-7	-5
CC(OC(=O)c1ccccc1NCCO)C(=O)NC1CCCCC1C (stereo not given)	-14%	nt	?	nt	nt
Cc1cccc(N2CCN(C(=O)c3ccc(NS(=O)(=O)c4ccc5[nH]c(=O)[nH]c5c4)cc3)CC2)c1C	8.3µM*	-2%	?	-3	1
COc1ccc2nc(NC(=O)CS(=O)(=O)c3ccc(C)cc3)sc2c1	0%	-5%	?	6	4
SMILES	Pf growth 96h	LmPK inhibitor	Pf growth 48h	Shiga inhibitor	Cycloheximide cs
CCOc1ccc(Nc2ccc(S(=O)(=O)N3CCN(C)CC3)cc2[N+](=O)[O-])cc1OCC	?	nt	12µM*	nt	nt
Cc1ccc(NC(=O)CCCSc2ccccc2)cc1S(=O)(=O)N1CCOCC1	?	5%	?	-2	11
COc1ccc(OCc2nnc(SCC(=O)NC3CC4CCC3C4)o2)cc1 (stereo not given)	53%	-1%	-6%	44	28*
CCS(=O)(=O)N1CCN(C(C)CCc2ccccc2)CC1 (stereo not given)	3.3µM*	-7%	-6%	17	-4
CC(C(=O)NC1CCCCC1)N1CCN(S(=O)(=O)c2cccs2)CC1 (stereo not given)	-9%	nt	14%	nt	nt
Cc1ccc(-c2nc(C)c(C(=O)O)s2)cc1	130%	?	277%	37	21*
COc1cccc(C=NCCCN=Cc2cccc(OC)c2O)c1O	-2%	-20%	?	-4	6
COc1ccc(Oc2nc(-c3ccccn3)nc3ccccc23)cc1	0.37µM*	-1%	1.7µM*	56*	48*
S=C(NCc1ccc2c(c1)OCO2)NC1CC1	-1%	6%	10%	38	9
C[n+]1ccc(C(=O)N/N=C/c2ccco2)cc1	51%	-5%	0%	-4	-3
CCN(CC)c1ccc(/C=C(\C#N)C(=O)c2ccc(Br)cc2)cc1	9%	-3%	0%	-3	20*
COC(=O)CSc1ncnc2c(C)csc12	-13%	-3%	41%	-11	-3
COc1ccc(-c2csc3ncnc(N4CCN(S(=O)(=O)c5ccc(C)cc5)CC4)c23)cc1	?	nt	12µM*	nt	nt
O=C(/C=C/c1ccccc1[N+](=O)[O-])Nc1ccc(S(=O)(=O)Nc2ncccn2)cc1	?	1%	?	3	1
Clc1ccccc1CN1CCN(c2ncccn2)CC1	?	-1%	-4%	9	10
CC(C)c1ccc(C(=O)NNC(=O)c2ccncc2)cc1	27%	-2%	12%	20	1
COc1cc2c(cc1OC)-c1cc(Nc3cccc(C)c3)nc(=O)n1CC2	-11%	9%	-23%	16	-1
Cc1ccc(S(=O)(=O)Nc2ccc3c(c2)ncn3C(C)(C)C)cc1	-4%	1%	-21%	-13	-1
COc1ccc(OC)c(NC(=O)COC(=O)CSc2ccc(Cl)cc2)c1	33%	-3%	11%	-8	-1
COc1cccc(NC(=O)CN(C)C(=O)c2c(C)nn(CC(C)C)c2Cl)c1	?	nt	-26%	nt	nt
CCN1/C(=C/c2ccc3cc(C)ccc3[n+]2CC)Sc2ccccc21	13%	-10%	0.59µM*	-18	-4
O=C(NC(=O)N1CCN(c2ccc(F)cc2)CC1)c1ccccc1	?	-7%	nt	32	20*
Cc1cc(C)cc(NC(=O)c2ccc(CSc3nnc(C)s3)cc2)c1	51%	0%	19%	80*	29*
COc1cc(NC(=O)c2ccc3c(c2)OCCO3)ccc1NC(=O)c1ccccc1Cl	0%	-6%	-5%	-19	-7
CCOc1ccc(S(=O)(=O)NCCC(=O)NCCOc2ccccc2OC)cc1	-13%	nt	-21%	nt	nt
Cc1occc1C(=O)Nc1ccc2c(c1)OCCO2	-26%	13µM*	146%	100*	107*
Cc1sc2nc(CN3CCCC3)nc(N3CCN(S(=O)(=O)c4cccc(F)c4)CC3)c2c1C	9.3µM*	nt	8.3µM*	nt	nt

Screening data: PubChem BioAssay, National Center for Advancing Translational Sciences (NCATS)
